# Compound activity (PubChem)
# The entries come from a sample that favours hits as a whole.
# VCAM1 pot: potentiators of TNFa-induced VCAM1 expression, primary screen, imaging, HUVEC, TNFa stimulus, immunofluorescence | activation, % at 2 µM | HUVEC TNFa-stimulated VCAM-1 immunofluorescence, high-content imaging; scaled per plate to unstimulated/TNFa-only wells | 0.19% of 93,000 active;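 active means activation above the screen mean plus 3 SD, with well images confirming the hit on visual review, cut at about 28% in these data, passing the limit was not always enough; inconclusive means activation above that limit but images do not confirm it; inactive means activation not above that limit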;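 further: signal is the number of cytoplasmic VCAM-1 stained grains per positive cell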
# VCAM1 pot confirm: potentiators of TNFa-induced VCAM1 expression, confirmation, imaging, HUVEC, triplicate retest | 230 tested, under 10 active | activation, % at 2 µM | shares compounds with VCAM1 pot | HUVEC TNFa-stimulated VCAM-1 immunofluorescence imaging | AID 1034, 2008;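 active means activation above 30% in triplicate retests at 2 µM, then confirmed by visual review of the well images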
# A number is an active result; . = inactive; ? = inconclusive.
SMILES,VCAM1 pot,others
CCOC(=O)CSc1nc2ccc(C)cc2cc1C#N,.,
COc1ccccc1C(=O)NCc1ccccc1,.,
O=C(Cc1ccc(Cl)cc1)Nc1ccccc1CO,.,
Cc1ccc2nc(SCC(=O)Nc3ccc4c(c3)OCCO4)[nH]c2c1,.,
Cc1cccc(OCC(=O)Nc2cc(C)ccc2O)c1,.,
Cc1ccc(S(=O)(=O)c2c(C)cc(C)nc2Oc2cccc(C(F)(F)F)c2)cc1,.,
Cc1oc(C(=O)O)cc1CSCc1cc(C(=O)O)c(C)o1,.,
CCOC(=O)c1ccc(NC(=O)COc2cc(=O)n(CC)c3ccccc23)cc1,.,
CS(=O)(=O)N1CCCC(C(=O)NCc2ccc(F)cc2Cl)C1 (stereo not drawn),.,
COC(=O)c1cc(NC(=O)CCc2c(C)nc3ncnn3c2C)cc(C(=O)OC)c1,.,
COc1ccc(C(=O)NCC(C)(C)SCc2c(C)cc(C)cc2C)cc1,.,
CCOC(=O)C1CCCN(S(=O)(=O)c2ccc(F)c(C(=O)Nc3ccc(F)c(F)c3)c2)C1 (stereo not drawn),.,
COc1cccc2c(=O)n(CC(=O)Nc3ccccc3F)ccc12,.,
NC(=O)c1ccccc1N=Cc1ccccn1,40,VCAM1 pot confirm=.
O=S(=O)(Nc1ccc(-n2cccc2)cc1)c1ccccc1,.,
O=C(CN1CCC(n2nnc3ccccc32)CC1)Nc1ccc2c(c1)CCC2,?,VCAM1 pot confirm=.
COc1ccc(CNC(=O)C2CCCN(S(=O)(=O)c3cnc[nH]3)C2)cc1 (stereo not drawn),.,
COc1cccc(CNC(=O)C2CCCN(c3nn4c(=O)cc(C)nc4s3)C2)c1OC (stereo not drawn),.,
O=C(NCc1ccccc1)C1CCCN(C(=O)Nc2ccccc2)C1 (stereo not drawn),.,
CC(C)c1ccc(NC(=O)c2ccc(Br)o2)cc1,.,
COc1ccc2cc(CN(Cc3cccs3)Cc3nnnn3Cc3ccccc3)c(=O)[nH]c2c1,.,
COCCn1nnnc1CN(CCCN1CCOCC1)Cc1cc2c(C)ccc(C)c2[nH]c1=O,.,
O=C(N/N=C/c1c(Nc2cccc(C(F)(F)F)c2)nc2ccccn2c1=O)c1ccccc1,.,
COc1ccccc1-c1cn(S(=O)(=O)c2ccc(C)cc2)nc1N,.,
Cc1cccc(NC(=O)c2sc3nc(-c4ccccc4)cn3c2C)n1,42,VCAM1 pot confirm=.
SMILES,VCAM1 pot,others
Cc1ccc(C(C)NC(=O)/C(C#N)=C\c2c(C)[nH]c3ccccc23)cc1 (stereo not drawn),52,VCAM1 pot confirm=.
O=C(N1CCOCC1)N1CCN(S(=O)(=O)N2CCOCC2)CC1,.,
Cc1ccc(-c2cc(=O)[nH]c3ccccc23)cc1,.,
Cc1cc(C)c2cc(CN(Cc3ccc4c(c3)OCO4)Cc3nnnn3Cc3ccco3)c(=O)[nH]c2c1,54,VCAM1 pot confirm=.
CCOC(=O)c1cccc(NC(=O)C(C)N2C(=O)c3ccccc3C2=O)c1 (stereo not drawn),36,VCAM1 pot confirm=.
COCCNC(=O)C(c1ccccc1C)N(C(=O)Cn1nnc2ccccc21)c1cccnc1 (stereo not drawn),.,
CC(C)COC(=O)n1c(SCC(=O)N(C)C)nc2ccccc21,.,
CCCOc1ccc(CC(=O)NCc2ccco2)cc1OC,.,
CN(C)CCCN1C(=O)CSC1c1ccccc1 (stereo not drawn),.,
CCN(CC)C(=O)CSc1nc(-c2cccs2)cc(-c2cccs2)c1C#N,50,VCAM1 pot confirm=.
O=C(COC(=O)c1ccncc1)NC(=O)C1CCCCC1,.,
CC(C)(C)NC(=O)CN(C(=O)Cn1nnc(-c2ccccc2F)n1)c1cccc2c1CCCC2,.,
COc1ccccc1NS(=O)(=O)CC12CCC(CC1=O)C2(C)C (stereo not drawn),.,
CCCN1C2=C(C(=O)CCC2)C(c2ccc(F)cc2)C2=C1c1ccccc1C2=O (stereo not drawn),.,
CCOc1ccc2sc(NS(=O)(=O)c3ccc(OC)c(OC)c3)nc2c1,61,VCAM1 pot confirm=.
CCCN(CCC)C(=O)CSc1nc2ccccc2c(=O)n1C1CCCC1,63,VCAM1 pot confirm=.
CCOC(=O)c1ccc(NC(=O)C(C)N2C(=O)c3ccccc3C2=O)cc1 (stereo not drawn),.,
CCN(CC)S(=O)(=O)c1ccc(NC(=O)C(C)N(c2ccc(OC)cc2)S(C)(=O)=O)cc1 (stereo not drawn),.,
O=C(CSc1nnc(COc2ccccc2)n1Cc1ccco1)Nc1ccc2c(c1)OCCO2,.,
CCn1cc(C(=O)NCc2ccco2)c2cc(OC)c(OC)cc2c1=O,?,VCAM1 pot confirm=.
CCOC(=O)N1CCN(C(=O)c2cc(S(=O)(=O)N3CCCC3)cn2C)CC1,.,
COC(=O)c1nn(-c2cccc(C(F)(F)F)c2)c(=O)cc1Sc1ccccn1,.,
CCOC(=O)C1=C(c2ccccc2)OC(N)=C(C#N)C1c1ccco1 (stereo not drawn),.,
CCCCS/C(=C(/C#N)C(N)=O)c1cc2c([nH]1)CCCC2,.,
COc1nc(Nc2ccc(C(C)C)cc2)nc(OC)n1,47,VCAM1 pot confirm=.
SMILES,VCAM1 pot,others
CC(C)C(=O)Nc1nc2c(ncn2C2CC(O)C(CO)O2)c(=O)[nH]1 (stereo not drawn),30,VCAM1 pot confirm=.
COc1ccc(C(CNC(=O)c2ccc3c(c2)C(=O)N(CCC(C)C)C3=O)N2CCOCC2)cc1 (stereo not drawn),.,
COCCOC(=O)C1=C(C)OC(N)=C(C#N)C1c1ccc2c(c1)OCO2 (stereo not drawn),?,VCAM1 pot confirm=.
CCC/C(=N/NC(=O)c1csc(C)c1C)c1ccc(Cl)s1,.,
C=CCc1ccc(OCc2ccc(C(=O)OC)o2)c(OC)c1,.,
CCc1ccc(C(=O)COC(=O)c2cccc(N3C(=O)c4c(C)nc5ccccc5c4C3=O)c2)cc1,.,
Cc1cccc(NS(=O)(=O)c2ccc(C)c(C(=O)OCC(=O)Nc3cc(C)on3)c2)c1,.,
Cc1cc(C)cc(Oc2ccc(N)cc2)c1,.,
CN(CP(=O)(O)CN(C)S(C)(=O)=O)S(C)(=O)=O,32,VCAM1 pot confirm=.
O=C(CSc1nnc(CNc2ccc(F)cc2)n1Cc1ccco1)NC1CC1,.,
CCN(CC)S(=O)(=O)c1ccc(NC(=O)CSc2cccc[n+]2[O-])cc1,.,
CCn1c(CNC(=O)C(C)(C)C)nc2ccccc21,.,
COc1cccc(CNC(=O)C2CCN(S(=O)(=O)c3ccc4c(c3)CCC(=O)N4)CC2)c1,.,
O=C(COC(=O)c1cccnc1Nc1cccc(C(F)(F)F)c1)NCc1ccc2c(c1)OCO2,28,VCAM1 pot confirm=.
CC1=[N+]([O-])C(C)(C)C(C)N(O)C1=O (stereo not drawn),.,
O=C(CN1CCC(c2nc3ccccc3[nH]2)CC1)NCc1ccc2c(c1)OCO2,.,
Cc1ccccc1C(=O)c1c[nH]c(C(=O)NCC2CCCO2)c1 (stereo not drawn),.,
CC(C)Oc1ccc(C(=O)NCc2ccco2)cc1,.,
COC(=O)c1cccc(NC(=O)C23CC4CC(C2)CC(n2cncn2)(C4)C3)c1,.,
CC1=CC(C)(C(Cl)Cl)C(C)=CC1=O (stereo not drawn),.,
Cc1c(NC(=O)N(C)C)c(=O)n(-c2ccccc2)n1C,.,
O=C(CN1CCN(CC(=O)Nc2ccccc2Cl)CC1)Nc1ccc2c(c1)OCCO2,.,
Cc1cc(NC(=O)Nc2ccc(F)cc2)no1,.,
COC(=O)CSCC(=O)Nc1cc2c(cc1C(C)=O)OCO2,.,
O=C(NN1C(=O)c2ccccc2NC1c1ccccn1)c1ccc(Br)cc1 (stereo not drawn),.,
CCOC(=O)Cc1csc(SCC(=O)/C(C#N)=C(\C)N)n1,.,
O=C(CCn1nnc(-c2cccs2)n1)N1CCc2ccccc2C1,36,VCAM1 pot confirm=.
CCc1noc(C)c1C(=O)Nc1sc(C(=O)N(C)C)c(C)c1C(=O)OC,.,
CCCCCOP(=O)(OCCCCC)C1(NS(=O)(=O)c2ccccc2)C=CC(=O)c2ccccc21 (stereo not drawn),.,
